Among the data in PubChem BioAssay (NCI) are growth values, retold here.

Holding throughout (test): NCI-60 one-dose screen, 48 h (100 = growth as untreated, 0 = no growth, -100 = all killed)
For assay [1], the system named is OVCAR-8 ovarian. Particulars: 10 µM unless noted.
The test system of assay [2] is OVCAR-5 ovarian. The conditions noted are these: 10 µM unless noted.
In assay [3] the test system is OVCAR-4 ovarian. The conditions noted are these: 10 µM unless noted.
Assay [4] deals with IGROV1 ovarian. The conditions noted are these: 10 µM unless noted.
Assay [5] deals with OVCAR-3 ovarian. Particulars: 10 µM unless noted.
Assay [6] has as its system HS 578T breast. Particulars: 10 µM unless noted.
For assay [7], the system named is NCI/ADR-RES ovarian. The conditions noted are these: 10 µM unless noted.
Assay [8] concerns BT-549 breast. Particulars: 10 µM unless noted.
The subject of assay [9] is MDA-MB-435 melanoma. Particulars: 10 µM unless noted.
The subject of assay [10] is SW-620 colon. The conditions noted are these: 10 µM unless noted.
In assay [11] the test system is MCF7 breast. The conditions noted are these: 10 µM unless noted.
Assay [12] has as its system HCT-116 colon. The conditions noted are these: 10 µM unless noted.
The test system of assay [13] is HCC-2998 colon. The conditions noted are these: 10 µM unless noted.
The test system of assay [14] is KM12 colon. Particulars: 10 µM unless noted.
Assay [15] has as its system RPMI-8226 leukemia. Particulars: 10 µM.
The subject of assay [16] is SK-OV-3 ovarian. Particulars: 10 µM.
Assay [17] relates to T-47D breast. Particulars: 10 µM.

SMILES strings stand for the structures. Several values for one entry are separate records, joined by “and”; a condition that tells them apart may be missing. Equal values may be shown once. Compounds without any hit were thinned out: in the full panel of roughly 83,000, 20% have a hit.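 The endpoint reported here, percent growth, reads 100 for growth as untreated, 0 for no net growth and -100 for all cells dead.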 Activity calls are given as the source filed them. Rule for the calls: active = growth percent below 10; inactive = the rest.

Take `Cc1c(C(=O)Nc2nc(-c3ccccc3)cs2)nnn1-c1ccccc1Br`: the growth in [1] is 40.1% [50 µM] (inactive); in assay [2], 77.4% [50 µM] (inactive); in assay [3], 19.6% [50 µM] (inactive); in [4], 68.3% [50 µM] (inactive); in assay [5], 57.3% [50 µM] (inactive); in assay [6] it was 65.3% [50 µM] (inactive). In addition, the growth in assay [7] is 38.1% [50 µM] (inactive); in assay [8], 35.5% [50 µM] (inactive); in assay [9], 20.1% [50 µM] (inactive); in [10], 61% [50 µM] (inactive); in [11], 19% [50 µM] (inactive); in assay [12], 32.6% [50 µM] (inactive). Also, the values for the growth in [13] and in [14] were 72.7% [50 µM] (inactive) and 36.3% [50 µM] (inactive), respectively.

With `O=C(c1ccccc1)C(Br)C(Br)c1cccc([N+](=O)[O-])c1` (centres undefined), the growth in assay [15] is -19.4% (active); in assay [1], 18.6% (inactive); in assay [2], 73.9% (inactive); in [3] it was 29.3% (inactive); in assay [4], -29.7% (active); in [5] it was -23.4% (active). Further, the growth in assay [6] was 91.9% (inactive); in [7] it was 51.4% (inactive); in [8] it was 74.8% (inactive); in [9] it was 22.5% (inactive); in assay [10], -100% (active); in assay [11], 24.8% (inactive). Further, the growth is -91% (active) in assay [12] and 89.5% (inactive) in assay [13].

With `COc1cc(-c2nc(Nc3nc4ccccc4[nH]3)nc(N)c2C#N)cc(OC)c1OC`, the growth in assay [15] is 69.8% (inactive); in assay [1] it was 79.6% (inactive); in assay [2], 101% (inactive); in assay [3] it was 72.8% (inactive); in assay [16], 52.6% (inactive); in assay [4], 43% (inactive). For the same compound, the growth was 15.1% (inactive) in assay [5]; 57.8% (inactive) in assay [17]; 71.3% (inactive) in assay [8]; 14.5% (inactive) in assay [9]; 30.9% (inactive) in assay [11]; 43.3% (inactive) in assay [12]. For the same compound, the values for the growth in [13] and in assay [14] were 81.2% (inactive) and 36.6% (inactive), respectively.

`CCCCc1ccc(C(O)(CCN2CC3CCC(CC3)C2)c2ccccc2)cc1` (centres undefined): the growth is 72.2% (inactive) in assay [15]; 104% (inactive) in assay [1]; 90.9% (inactive) in assay [2]; 97% (inactive) in [3]; 91.2% (inactive) in [16]; 95.2% (inactive) in assay [4]. Also, the growth in assay [5] is 91.9% (inactive); in assay [7] it was 98.3% (inactive); in [17] it was 73.8% (inactive); in assay [8] it was 90.2% (inactive); in assay [9] it was 98.2% (inactive); in assay [10] it was 95.7% (inactive). Further, the growth in assay [12] is 77% (inactive); in [13], 90.1% (inactive); in [14], 93.2% (inactive).

Turning to `CCOC(=O)c1[nH]c2cc(Cl)ccc2c1[C@@H](C(=O)NC(C)(C)C)N(CC)C(=O)CCCCC#Cc1cccc2c1CN(C1CCC(=O)NC1=O)C2=O` (some centres undefined), the growth in assay [15] was 7.28% (active); in assay [1], 10.9% (inactive); in assay [2] it was 39.6% (inactive); in assay [3], 13.2% (inactive); in assay [4], 8.84% (active); in [5], 8.96% (active). For the same compound, the growth in assay [6] was -12.6% (active); in [7], 16.8% (inactive); in assay [9] it was 18.1% (inactive); in [10], 22.2% (inactive); in [11], 12.5% (inactive); in [12], 24.6% (inactive). The growth in assay [13] was 6.54% (active); in assay [14], 10.3% (inactive).

For `C=C(C)COC(=O)c1ccccc1C(=O)OCC1(C)CO1` (centres undefined), the growth in assay [15] was 110% (inactive); in assay [1], 95.6% (inactive); in assay [2] it was 96.8% (inactive); in [3], 110% (inactive); in assay [16] it was 110% (inactive); in assay [5], 108% (inactive). The growth is 104% (inactive) in assay [6]; 101% (inactive) in [7]; 102% (inactive) in assay [17]; 102% (inactive) in [8]; 106% (inactive) in assay [9]; 105% (inactive) in [10]. In addition, the growth in assay [11] was 104% (inactive); in assay [12], 105% (inactive); in assay [14] it was 112% (inactive).

For `Cc1ccnc2[nH]c(-c3ccc(F)cc3)cc(=O)c12`, the growth in assay [11] is 22.1% [100 µM] (inactive) and 5.04% [100 µM] (active).

`O=C1CCC(N2C(=O)c3cccc(NCCOCCOCCNC(=O)c4cc5c(o4)C(=O)c4ccccc4C5=O)c3C2=O)C(=O)N1` (centres undefined): the growth in assay [1] was 3.28% (active); in assay [2], -90.8% (active); in [3], -93.5% (active); in [4], -16.1% (active); in assay [5] it was -40.6% (active); in [6] it was -29.7% (active). In addition, the growth is 93.7% (inactive) in [7]; 4.87% (active) in assay [17]; -89.3% (active) in assay [8]; -92.1% (active) in [9]; -19.3% (active) in [10]; -61.3% (active) in assay [11]. Besides, the figures for the growth in assay [12], in assay [13] and in [14] were -16.1% (active), -61.7% (active) and -8.32% (active), respectively.

For `N#CCCN1CCN(CCC#N)C1=S`, the growth in assay [15] is 111% (inactive); in [1], 98.1% (inactive); in [2] it was 101% (inactive); in assay [3] it was 108% (inactive); in assay [16], 108% (inactive); in [5], 110% (inactive). Besides, the growth in [7] is 102% (inactive); in assay [17], 108% (inactive); in assay [8], 99.6% (inactive); in assay [9] it was 106% (inactive); in assay [10], 101% (inactive); in [11] it was 101% (inactive). Besides, the growth was 101% (inactive) in [12] and 109% (inactive) in assay [14].

With `CCC1CC(C)C(O)/C=C/C=C/CC(C)OC(=O)CC(O)C(OC)C1OC1OC(C)CC(O)(C(C)=O)C1O` (centres undefined), in [11], the growth is 32% [100 µM] (inactive) and 5.08% [100 µM] (active).

In the case of `CC(=O)c1cc(C)c(OC(=O)c2ccccc2)c(C)c1`, the growth in assay [15] is 80.4% (inactive); in assay [1] it was 103% (inactive); in [3], 91.6% (inactive); in [16], 103% (inactive); in [4], 123% (inactive); in assay [5] it was 106% (inactive). Also, the growth in assay [6] was 100% (inactive); in [7] it was 97.9% (inactive); in assay [8], 97.6% (inactive); in assay [9], 95.2% (inactive); in assay [10] it was 103% (inactive); in assay [11], 105% (inactive). In addition, the results for the growth in assay [12], in [13] and in [14] were 93.7% (inactive), 100% (inactive) and 104% (inactive), respectively.

Turning to `CN1CCc2cccc3c2C1Cc1ccc(O)c(O)c1-3` (centres undefined), the growth in assay [1] was 89% (inactive); in assay [2], 88.3% (inactive); in [16], 102% (inactive); in assay [4], 76.2% (inactive); in [5] it was 28% (inactive); in assay [6], 99.1% (inactive). Moreover, the growth in [7] is 81% (inactive); in assay [17] it was 89.3% (inactive); in assay [8] it was 81.6% (inactive); in assay [9], 98.6% (inactive); in assay [10], 34.8% (inactive); in [11] it was 81.6% (inactive). Further, the growth in assay [12] is 77% (inactive); in [13], 86.5% (inactive); in assay [14] it was 96.4% (inactive).

Take `CC(=O)N(CC(O)CO)c1c(I)c(C(=O)NCCO)c(I)c(C(=O)NCC(O)CO)c1I` (centres undefined): the growth was 102% (inactive) in [15]; 95.9% (inactive) in [1]; 102% (inactive) in [3]; 103% (inactive) in assay [16]; 103% (inactive) in assay [4]; 107% (inactive) in assay [5]. Besides, the growth in assay [6] was 116% (inactive); in assay [17], 101% (inactive); in assay [8] it was 94.3% (inactive); in assay [9] it was 105% (inactive); in assay [10] it was 109% (inactive); in assay [11], 104% (inactive). In addition, the growth in assay [12] was 97% (inactive); in [14], 103% (inactive).

With `Cc1nc(NN)c([N+](=O)[O-])c(NN)n1`, the growth in assay [15] was 82.5% (inactive); in assay [1] it was 102% (inactive); in assay [3] it was 114% (inactive); in [16], 121% (inactive); in assay [4], 108% (inactive); in assay [5], 99.9% (inactive). Moreover, the growth is 139% (inactive) in assay [6]; 119% (inactive) in [7]; 107% (inactive) in assay [8]; 104% (inactive) in assay [9]; 104% (inactive) in assay [10]; 98.7% (inactive) in assay [11]. Moreover, the growth was 99.2% (inactive) in [12] and 104% (inactive) in [14].

In the case of `COc1c2c(c(OC)c3c1c(=O)c1ccccc1n3C)OCO2`, the growth in assay [11] was 9.09% [100 µM] (active).

For `c1ccc(-c2n(Cc3ccc4ccccc4n3)c3ccccc3[n+]2Cc2ccc3ccccc3n2)cc1`, the growth in assay [1] was 7.66% (active); in [2], 12.8% (inactive); in assay [3], 7.64% (active); in [4] it was -34.3% (active); in assay [5] it was 0.883% (active); in assay [7], 73.4% (inactive). Further, the growth in assay [8] is -0.501% (active); in assay [9], -12.7% (active); in [10], 2.87% (active); in [11] it was 1.36% (active); in assay [12], 5.91% (active); in assay [13], -3.47% (active). Further, in assay [14], the growth is -61.2% (active).

On to `CC(=O)Nc1ccc(S(=O)(=O)N/N=C\c2ccc(Cl)c(Cl)c2)cc1`, for which the growth in [15] is 92.5% (inactive); in [1], 103% (inactive); in assay [2], 108% (inactive); in assay [3] it was 113% (inactive); in assay [16], 105% (inactive); in assay [5], 111% (inactive). For the same compound, the growth in assay [6] is 103% (inactive); in assay [7] it was 103% (inactive); in assay [17], 86.7% (inactive); in assay [8], 99.7% (inactive); in assay [9] it was 105% (inactive); in assay [10], 99.7% (inactive). The growth in assay [11] is 95.6% (inactive); in assay [12], 101% (inactive); in assay [14], 107% (inactive).
